# Bioassay records deposited in PubChem BioAssay by National Center for Advancing Translational Sciences (NCATS).
# Shown are actives, neighbours in structure and some others; about 19% of the full set was active somewhere.
# TDP1 cell noCPT – qHTS for Inhibitors of human tyrosyl-DNA phosphodiesterase 1 (TDP1): qHTS in cells in absence of CPT; Potency, µM (doses to about 46.2 µM), inactives show at the highest dose activity change, negative = growth inhibition, most hits filed as inhibitors; hit rate 15% among 420,000; DT40 Tdp1-/- hTDP1 cells, no CPT, ATP luminescence, 48 h; note: nearly all actives have a fitted effect of over 55% in size
#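 DT40 Tdp1-/-;hTDP1 cells, no CPT (DMSO vehicle only), 400 cells/well; compounds pin-transferred; ≥48 hr, 37 °C; CellTiter-Glo 30 min RT dark, luminescence read.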
# RORgamma inh – blocks mouse ROR gamma transcriptional activity. Drosophila S2 Gal4-RORgamma UAS-luciferase reporter, 20 h. Potency, µM (top dose mostly 53.6 µM), inactives show at the top dose activity change, negative = inhibition, most hits filed as inhibitors. hit rate 5.4% among 310,000. AID 2551; note: nearly all actives have a fitted effect of over 60% in size
#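 Luminescence from a UAS-regulated Photinus luciferase reporter in stably transfected Drosophila Schneider cells is measured; decreased signal marks ROR gamma inhibition. Fusion expression is induced by 700 uM copper sulfate for 20 hr.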
# VP16 counter – Gal4-VP16 reporter inhibition counter-screen; AID 2546; Drosophila S2 Gal4-VP16 UAS-luciferase, luminescence, 20 h; Potency, µM (titrated, usually from 53.6 µM), without a hit: at the highest dose activity, negative = inhibition, hits mostly inhibitors; hit rate 3.5% among 310,000;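 note: Gal4-VP16 expression switched on by copper sulfate through the metallothionein promoter; nearly all actives have a fitted effect of over 50% in size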
# DT40 TDP1 CPT – growth inhibition of DT40 Tdp1-/-;hTDP1 cells with camptothecin (screen for TDP1 inhibitors); Potency, µM (series often up to 46.2 µM), for the others: top-dose activity change, negative = growth inhibition, actives largely listed as inhibitors; chicken DT40 Tdp1-/-;hTDP1 cells + 20 nM CPT, ATP luminescence, 48 h; hit rate 12% among 420,000; note: nearly all actives have a fitted effect of over 55% in size
#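 Chicken DT40 Tdp1-/- cells stably complemented with human TDP1 were seeded at 400 cells/well in medium containing 20 nM camptothecin, exposed to pin-transferred compounds, and grown at 37 °C for at least 48 hr. Viability was read as ATP luminescence.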
# TDP1 inh – TDP1 (human) enzyme inhibition. Q9NUW8. recombinant TDP1, AlphaScreen DNA substrate cleavage. Potency, µM (titrated, usually from 130 µM), inactives show at the highest dose activity change, negative = inhibition, most hits filed as inhibitors. hit rate 0.28% among 350,000; note: nearly all actives have a fitted effect of over 40% in size
# Target sequence (Q9NUW8 whole entry, looked up): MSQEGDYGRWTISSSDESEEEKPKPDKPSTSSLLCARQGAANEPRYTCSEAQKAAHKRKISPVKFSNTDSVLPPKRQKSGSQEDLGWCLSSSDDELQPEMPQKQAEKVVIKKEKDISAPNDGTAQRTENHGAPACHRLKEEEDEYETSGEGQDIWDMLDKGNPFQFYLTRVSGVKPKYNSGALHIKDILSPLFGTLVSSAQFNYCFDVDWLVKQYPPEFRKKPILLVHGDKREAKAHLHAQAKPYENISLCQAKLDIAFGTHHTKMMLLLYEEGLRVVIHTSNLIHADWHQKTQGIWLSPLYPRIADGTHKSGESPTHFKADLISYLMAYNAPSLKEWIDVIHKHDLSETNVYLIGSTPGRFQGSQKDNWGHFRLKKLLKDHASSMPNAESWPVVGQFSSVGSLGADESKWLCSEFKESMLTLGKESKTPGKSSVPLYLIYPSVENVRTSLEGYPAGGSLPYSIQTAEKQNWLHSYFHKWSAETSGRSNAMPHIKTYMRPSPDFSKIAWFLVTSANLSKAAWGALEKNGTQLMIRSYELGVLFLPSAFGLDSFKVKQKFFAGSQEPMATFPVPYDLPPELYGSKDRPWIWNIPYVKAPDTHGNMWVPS
#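 Enzyme-compound mixtures sat 15 min at room temperature, followed by a 5 min reaction with 15 nM final substrate and 10 min with AlphaScreen beads. Recombinant human Tdp1 was used at 1 nM final.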
# * = called active by the depositor; u = inconclusive; x = no result given; [ ] = dose if it differs, or a comment. Calls come from the whole dose curve; as a rule, active = well fitted curve in the direction sought with a large enough effect; inconclusive = small, poorly fitted or top-dose-only effect, or another doubt; inactive = no such curve, though single readings can be large; an effect the other way counts as inactive or inconclusive. % is set by controls: 0 for no effect and ±100 for the full control effect; potency is the fitted concentration of half-maximal effect.
SMILES,TDP1 cell noCPT,RORgamma inh,VP16 counter,DT40 TDP1 CPT,TDP1 inh
O=C(NC1CCCCC1)C12CC3CC(C1)CC(n1cncn1)(C3)C2,-1%,-15%,-7%,6%,0%
O=C(CCN1C(=O)/C(=C/c2ccccc2Cl)SC1=S)NC1C=CS(=O)(=O)C1 (stereo not given),23µM*,u,-6%,18µM*,-6%
O=C(N/N=C/c1ccc(Cl)cc1)c1ccc2c(c1)OCO2,13µM*,-16%,6%,u,x
Oc1c(C(c2ccc(Cl)cc2)N2CCCC2)cc(Cl)c2cccnc12 (stereo not given),5.2µM*,1.4µM*,u,4.1µM*,9%
COc1ccc(S(=O)(=O)N(C)C[C@H]2Oc3c(NC(=O)C4CC4)cccc3C(=O)N([C@H](C)CO)C[C@@H]2C)cc1,-15%,x,x,16µM*,1%
CC(=O)c1c(C)nc2ccccn12,8%,-23%,-2%,-13%,0%
CC(C)C1C(C#N)=C(N)Oc2n[nH]c(-c3ccc4ccccc4c3)c21 (stereo not given),10µM*,3%,-2%,u,8%
O=C(Nc1cnc2sccn2c1=O)c1ccccc1Cl,-28%,7.1µM*,u,-24%,-8%
COc1ccc(S(=O)(=O)N(CC(=O)NCCSc2ccc(C)cc2)c2ccc(C)cc2)cc1,23µM*,x,x,18µM*,x
Cc1ccc(OCC(=O)NNC(=O)c2cc(S(=O)(=O)N(C)C)ccc2N2CCCC2)cc1,-12%,x,x,-7%,x
COc1ccccc1NS(=O)(=O)c1ccc(C(=O)NCC2(N(C)C)CCCCC2)cc1,u,x,x,-19%,x
O=C(Nc1ccc(Cl)cc1F)c1ccc2c(c1)C(=O)N(Cc1ccncc1)C2=O,u,x,x,0%,-10%
COc1ccccc1N1CCN(C(=O)c2nc(SC)ncc2Cl)CC1,1µM*,x,x,1µM*,4%
CC(=O)Nc1cccc(OCC(=O)Nc2cccc(S(=O)(=O)N3CCCC3)c2)c1,21µM*,x,x,21µM*,-20%
CC(C)c1ccccc1NC(=O)COc1ccc(C(=O)NCCc2ccccc2)cc1,u,u,18µM*,u,3%
CCN1CCN(CC(=O)Nc2ccccc2)C(=O)C1=O,2%,-6%,-3%,11%,2%
COC(=O)c1ccc(C(=O)Nc2ccc(F)cc2)cc1,8.2µM*,x,x,10µM*,-3%
COc1ccc(C(=O)c2[nH]c(N)c(C(=O)NCCc3c[nH]c4ccccc34)c2-c2ccc(Cl)cc2)cc1,u,x,x,18µM*,x
COc1ccc2c(c1)c(C(=O)N/N=C/c1cccc(Br)c1)c(C)n2C,10µM*,-34%,1%,u,x
CC(C)(C)OC(=O)[C@H](CCCCN)NC(=O)c1nc[nH]c1C(=O)N[C@@H](CCCCN)C(=O)OC(C)(C)C,5%,x,x,30%,0%
NC(=O)c1nsc(C(=O)N(CC(=O)NC2CCCCC2)Cc2ccc(F)cc2)c1N,-11%,11%,6%,-6%,8%
Cc1ccc(OCC(O)CNC(C)c2ccccc2)cc1C (stereo not given),-104%,5%,-9%,u,3%
CCN(CC)S(=O)(=O)c1cc(NC(=O)C2CC(=O)N(Cc3ccccc3)C2)ccc1Cl (stereo not given),16µM*,x,x,u,2%
CC(C)N(C(=O)[C@H]1C[C@H](CC(=O)NCc2cccc(C(F)(F)F)c2)C(=O)N2CCc3c([nH]c4cc(CCC(=O)N(C)C)ccc34)[C@]12C)C(C)C,u,x,x,u,1%[56.1 µM]
COc1ccc(N2Cc3cccc(C(=O)N4CCN(C(=O)c5ccco5)CC4)c3C2=O)cc1,-26%,2%,3%,0%,11µM*
SMILES,TDP1 cell noCPT,RORgamma inh,VP16 counter,DT40 TDP1 CPT,TDP1 inh
O=C(CC(=O)N/N=C/c1ccccc1)NCc1ccccc1,-5%,2%,1%,-4%,5%
Cc1ccc(C(=O)Nc2ccc(S(=O)(=O)N3CCCC3)cc2)cc1,u,42%,3%,-17%,8%
Cc1c(C(=O)Nc2cccnc2)oc2ccc(Br)cc12,u,45%,-1%,u,4%
COc1ccc(N2C[C@H](C)[C@@H](CC(=O)Nc3ccccc3)C2=O)cc1,u,x,x,0%,x
O=C(c1cnn2c(C(F)F)cc(C3CC3)nc12)N1CCCC1,-24%,3%,17%,-17%,2%
CC1=NN(c2ccccc2)C(=O)/C1=C/N(C)C,4%,-16%,-9%,u,8%
COc1ccc(C(=O)Nc2ccc3nc4c(c(Nc5ccc(OC)c(OC)c5)c3c2)CCCC4)c(OC)c1,2.9µM*,x,x,3.3µM*,9%
CC(=O)c1c(C)oc2ccc(NS(=O)(=O)c3ccc(C(C)C)cc3)cc12,5.8µM*,x,x,5.8µM*,x
COc1cccc(N2CCN(CC(=O)N3CCN(S(=O)(=O)c4ccc(Cl)cc4)CC3)CC2)c1,18µM*,x,x,u,3%
Fc1ccc(Nc2ccnc(-c3ccoc3)n2)cc1,-4%,u,u,-22%,x
Cc1nn(-c2ccccc2)c(N2CCCC2)c1/C=N/NC(=S)Nc1cc(C(F)(F)F)ccc1Cl,u,1.8µM*,2.8µM*,u,3%
CCCNC(=O)c1ccccc1NC(=O)c1ccc2c(=O)n3c(nc2c1)CCC3,-22%,x,x,u,1%
COc1ccc(N2CCN(C(c3nnnn3CCc3ccccc3)C(C)C)CC2)cc1 (stereo not given),18µM*,4%,0%,13µM*,3%
FC(F)(F)c1cc(CN2CCCC3(CCNCC3)C2)cc(C(F)(F)F)c1,18µM*,15%,3%,u,x
Cc1coc2cc3oc(=O)c(CCC(=O)NC4CC4)c(C)c3cc12,13µM*,26%,-2%,16µM*,x
O=C(NCCN1CCN(c2cccc(Cl)c2)CC1)c1cccn2c(=O)c3ccccc3nc12,1%,x,x,-2%,x
c1ccc(-c2nc(-c3cccs3)[nH]c2-c2ccccc2)cc1,u,10µM*,-8%,u,2%
Cc1nc(NC(=O)c2ccccc2)sc1-c1csc(N)n1,u,-21%,-19%,u,10%
O=C1Nc2ccccc2C12Nc1ccccc1-c1nc3ccccc3n12 (stereo not given),23µM*,u,-1%,u,-5%
O=[n+]1c2c(n([O-])c3cc(F)ccc31)CCCC2,-15%,1%,-2%,-26%,-3%
COc1ccc(C)cc1NC(=O)Nn1cnnc1,-3%,6%,2%,9%,-5%
CS(=O)(=O)c1ccc(/C=C2\C=Cc3ccccc32)cc1,20µM*,x,x,u,x
O=C(Nc1ccc(OCC(F)(F)C(F)F)cc1)c1ccncc1,u,7%,-26%,u,5%
Cc1cc(Oc2ccc(-c3ccccc3)cc2)nc(N2CCOCC2)n1,u,u,11%,u,1%
COc1ccc(OCCNC(=O)c2ccccc2OCC(=O)Nc2ccc(NC(C)=O)cc2)cc1,15µM*,-5%,-11%,18µM*,0%
O=C(Nc1nc2ccc3ccccc3c2s1)c1ccc(N2CCCCC2)c([N+](=O)[O-])c1,u,u,-29%,u,4%
